# Results as given in article PMC7862700, “An all-to-all approach to the identification of sequence-specific readers for epigenetic DNA modifications on cytosine”.
# Tests used:
# Assay in all cases: DAPPL (digital affinity profiling via proximity ligation, sequencing); 10 mM Tris-HCl pH 7.5, 50 mM NaCl, 1 mM DTT, 4% glycerol, room temperature, 30 min; GST-TFs on glutathione beads, 16-mer random dsDNA library, 0.1% formaldehyde crosslink after washing; high values mean tight binding
# FEV = molecular target: T1, FEV (Homo sapiens, UniProt Q99581 1-238); details: protein: recombinant; tags: N-terminal GST; dsDNA, one strand shown
# T1 sequence: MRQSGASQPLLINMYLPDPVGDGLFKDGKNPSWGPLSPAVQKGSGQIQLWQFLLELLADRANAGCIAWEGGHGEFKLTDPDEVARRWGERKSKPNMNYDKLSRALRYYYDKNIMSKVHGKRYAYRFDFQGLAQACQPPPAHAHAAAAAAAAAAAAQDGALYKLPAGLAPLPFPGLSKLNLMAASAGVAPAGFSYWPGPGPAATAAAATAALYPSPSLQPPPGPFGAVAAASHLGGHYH
# In short: (§1)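 Beads coated with glutathione captured GST-fused human transcription factors that had been expressed in yeast, and the factors were then given DNA barcodes and pooled with a tag-only sample. The pools were incubated with 200 nmole of a random double-stranded 16-mer DNA library in Tris/NaCl/DTT/glycerol buffer for 30 min at room temperature, washed, crosslinked with 0.1% formaldehyde and proximity-ligated with BsaI/T4 ligase at 37 °C for 1 h. PCR amplification and Illumina NextSeq500 sequencing came last. Binding signal is each hexamer's read frequency for a factor divided by its frequency for the tag-only sample.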
# ETV5 = ETV5 (Homo sapiens, UniProt P41161 1-510); details: protein: recombinant; tags: N-terminal GST; dsDNA, one strand shown
# In short: as §1
# HSF1 = HSF1 (Homo sapiens, UniProt Q00613 1-529); details: protein: recombinant; tags: N-terminal GST; chain copies: 3; dsDNA, one strand shown
# In short: as §1
# SPIC = molecular target: T2, SPIC (Homo sapiens, UniProt Q8N5J4 1-248); details: protein: recombinant; tags: N-terminal GST; dsDNA, one strand shown
# T2 sequence: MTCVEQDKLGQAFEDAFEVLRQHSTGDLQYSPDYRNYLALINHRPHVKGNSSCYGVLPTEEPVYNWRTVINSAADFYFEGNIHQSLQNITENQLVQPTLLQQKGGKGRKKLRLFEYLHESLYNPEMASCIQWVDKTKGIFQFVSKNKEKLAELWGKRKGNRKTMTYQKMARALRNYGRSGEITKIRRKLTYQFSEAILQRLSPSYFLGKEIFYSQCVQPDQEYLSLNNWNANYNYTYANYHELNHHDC
# In short: as §1
# ELF4 = ELF4 (Homo sapiens, UniProt Q99607 1-663); details: protein: recombinant; tags: N-terminal GST; dsDNA, one strand shown
# In short: as §1
# ELK4 = molecular target: T3, ELK4 (Homo sapiens, UniProt P28324-2 1-405); details: protein: recombinant; tags: N-terminal GST; dsDNA, one strand shown
# T3 sequence: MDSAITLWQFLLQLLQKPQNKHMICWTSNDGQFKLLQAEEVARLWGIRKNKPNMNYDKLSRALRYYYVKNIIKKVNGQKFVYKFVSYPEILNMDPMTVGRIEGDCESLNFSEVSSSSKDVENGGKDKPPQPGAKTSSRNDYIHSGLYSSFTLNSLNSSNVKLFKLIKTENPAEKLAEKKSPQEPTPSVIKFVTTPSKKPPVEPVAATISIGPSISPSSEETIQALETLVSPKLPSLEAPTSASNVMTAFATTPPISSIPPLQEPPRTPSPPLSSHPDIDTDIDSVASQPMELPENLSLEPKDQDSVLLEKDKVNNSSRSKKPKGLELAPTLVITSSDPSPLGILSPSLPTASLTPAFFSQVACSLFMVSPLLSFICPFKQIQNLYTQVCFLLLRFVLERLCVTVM
# In short: as §1
# ETV2 = molecular target: T4, ETV2 (Homo sapiens, UniProt O00321 1-342); details: protein: recombinant; tags: N-terminal GST; dsDNA, one strand shown
# T4 sequence: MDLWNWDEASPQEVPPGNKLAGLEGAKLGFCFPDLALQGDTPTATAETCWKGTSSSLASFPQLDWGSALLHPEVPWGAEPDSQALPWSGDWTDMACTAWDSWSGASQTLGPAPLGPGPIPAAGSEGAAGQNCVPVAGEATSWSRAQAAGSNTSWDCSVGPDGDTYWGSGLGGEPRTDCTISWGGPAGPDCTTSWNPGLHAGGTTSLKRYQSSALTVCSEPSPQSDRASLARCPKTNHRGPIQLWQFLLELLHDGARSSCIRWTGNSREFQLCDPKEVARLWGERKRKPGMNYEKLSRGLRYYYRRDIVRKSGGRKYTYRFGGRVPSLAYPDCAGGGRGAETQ
# In short: as §1
# ELF3 = molecular target: T5, ELF3 (Homo sapiens, UniProt P78545 1-371); details: protein: recombinant; tags: N-terminal GST; dsDNA, one strand shown
# T5 sequence: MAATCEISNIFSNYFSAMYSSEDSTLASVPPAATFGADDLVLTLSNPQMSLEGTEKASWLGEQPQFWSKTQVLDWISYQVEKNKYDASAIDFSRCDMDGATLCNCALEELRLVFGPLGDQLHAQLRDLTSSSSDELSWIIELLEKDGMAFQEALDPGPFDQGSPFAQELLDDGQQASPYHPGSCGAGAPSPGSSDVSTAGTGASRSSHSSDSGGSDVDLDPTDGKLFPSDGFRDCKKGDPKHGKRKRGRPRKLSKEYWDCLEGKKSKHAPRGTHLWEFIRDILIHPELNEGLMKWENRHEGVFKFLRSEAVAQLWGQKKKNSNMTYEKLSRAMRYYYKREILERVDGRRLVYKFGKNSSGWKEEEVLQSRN
# In short: as §1
# CRX = CRX (Homo sapiens, UniProt O43186 1-299); details: protein: recombinant; tags: N-terminal GST; dsDNA, one strand shown
# In short: as §1
# ETV1 = ETV1 (Homo sapiens, UniProt P50549 1-477); details: protein: recombinant; tags: N-terminal GST; dsDNA, one strand shown
# In short: as §1
# ERF = molecular target: T6, ERF (Homo sapiens, UniProt P50548 1-548); details: protein: recombinant; tags: N-terminal GST; dsDNA, one strand shown
# T6 sequence: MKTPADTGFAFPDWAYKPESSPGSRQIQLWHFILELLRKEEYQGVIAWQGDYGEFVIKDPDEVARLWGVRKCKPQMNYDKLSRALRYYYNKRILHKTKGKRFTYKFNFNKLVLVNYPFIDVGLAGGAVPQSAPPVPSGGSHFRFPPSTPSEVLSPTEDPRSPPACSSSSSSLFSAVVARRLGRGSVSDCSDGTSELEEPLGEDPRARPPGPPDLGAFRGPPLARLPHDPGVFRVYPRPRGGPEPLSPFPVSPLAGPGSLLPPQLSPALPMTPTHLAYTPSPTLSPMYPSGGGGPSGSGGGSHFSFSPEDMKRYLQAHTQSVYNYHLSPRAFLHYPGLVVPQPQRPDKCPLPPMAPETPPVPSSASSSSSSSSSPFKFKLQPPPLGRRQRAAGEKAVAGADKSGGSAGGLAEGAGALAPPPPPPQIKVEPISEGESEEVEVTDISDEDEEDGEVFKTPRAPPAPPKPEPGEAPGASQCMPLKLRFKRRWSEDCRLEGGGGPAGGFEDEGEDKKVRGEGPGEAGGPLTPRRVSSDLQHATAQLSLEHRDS
# In short: as §1
# ETV3L = molecular target: T7, ETV3L (Homo sapiens, UniProt Q6ZN32 1-361); details: protein: recombinant; tags: N-terminal GST; dsDNA, one strand shown
# T7 sequence: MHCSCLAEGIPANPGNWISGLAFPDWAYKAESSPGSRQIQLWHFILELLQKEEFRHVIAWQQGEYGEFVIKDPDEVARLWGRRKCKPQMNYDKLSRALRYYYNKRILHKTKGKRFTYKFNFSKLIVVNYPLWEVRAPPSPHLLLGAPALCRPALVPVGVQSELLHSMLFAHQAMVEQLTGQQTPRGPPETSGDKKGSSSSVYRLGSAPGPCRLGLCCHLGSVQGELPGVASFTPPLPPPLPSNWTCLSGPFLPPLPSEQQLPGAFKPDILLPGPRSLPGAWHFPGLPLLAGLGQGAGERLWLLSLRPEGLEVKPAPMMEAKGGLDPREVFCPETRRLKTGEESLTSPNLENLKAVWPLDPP
# In short: as §1
# ETS2 = molecular target: T8, ETS2 (Homo sapiens, UniProt P15036 1-469); details: protein: recombinant; tags: N-terminal GST; dsDNA, one strand shown
# T8 sequence: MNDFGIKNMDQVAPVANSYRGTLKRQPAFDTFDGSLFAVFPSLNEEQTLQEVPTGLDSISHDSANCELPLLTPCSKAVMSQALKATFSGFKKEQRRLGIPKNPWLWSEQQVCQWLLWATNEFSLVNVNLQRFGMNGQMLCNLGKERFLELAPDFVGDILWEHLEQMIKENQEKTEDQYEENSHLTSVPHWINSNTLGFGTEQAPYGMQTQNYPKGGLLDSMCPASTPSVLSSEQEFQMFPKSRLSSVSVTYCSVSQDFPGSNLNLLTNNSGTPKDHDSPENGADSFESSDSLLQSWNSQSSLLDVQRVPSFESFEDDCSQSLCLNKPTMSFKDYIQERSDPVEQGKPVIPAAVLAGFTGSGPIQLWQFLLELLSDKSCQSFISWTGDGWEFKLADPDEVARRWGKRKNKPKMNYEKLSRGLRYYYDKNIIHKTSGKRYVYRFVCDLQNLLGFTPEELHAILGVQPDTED
# In short: as §1
# SPDEF = molecular target: T9, SPDEF (Homo sapiens, UniProt O95238 1-335); details: protein: recombinant; tags: N-terminal GST; dsDNA, one strand shown
# T9 sequence: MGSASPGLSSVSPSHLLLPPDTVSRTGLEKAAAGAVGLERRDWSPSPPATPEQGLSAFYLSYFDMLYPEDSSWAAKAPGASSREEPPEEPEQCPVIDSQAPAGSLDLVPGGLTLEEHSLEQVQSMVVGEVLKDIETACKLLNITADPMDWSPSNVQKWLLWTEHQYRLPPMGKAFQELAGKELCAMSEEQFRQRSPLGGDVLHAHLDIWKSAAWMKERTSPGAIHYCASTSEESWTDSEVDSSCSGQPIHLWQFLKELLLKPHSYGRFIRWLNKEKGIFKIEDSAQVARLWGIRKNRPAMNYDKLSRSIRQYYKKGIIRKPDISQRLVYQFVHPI
# In short: as §1
# ETV7 = molecular target: T10, ETV7 (Homo sapiens, UniProt Q9Y603 1-341); details: protein: recombinant; tags: N-terminal GST; dsDNA, one strand shown
# T10 sequence: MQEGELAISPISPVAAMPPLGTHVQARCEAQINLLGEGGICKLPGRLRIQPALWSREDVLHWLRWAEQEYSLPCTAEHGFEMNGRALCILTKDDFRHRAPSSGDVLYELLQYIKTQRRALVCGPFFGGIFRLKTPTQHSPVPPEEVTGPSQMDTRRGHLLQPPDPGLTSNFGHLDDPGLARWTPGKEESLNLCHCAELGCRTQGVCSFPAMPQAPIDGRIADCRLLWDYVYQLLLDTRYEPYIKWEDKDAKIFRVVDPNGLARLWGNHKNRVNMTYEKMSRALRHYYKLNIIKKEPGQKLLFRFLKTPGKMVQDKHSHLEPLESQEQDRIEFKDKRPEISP
# In short: as §1
# ELF5 = molecular target: T11, ELF5 (Homo sapiens, UniProt Q9UKW6-2 1-255); details: protein: recombinant; tags: N-terminal GST; dsDNA, one strand shown
# T11 sequence: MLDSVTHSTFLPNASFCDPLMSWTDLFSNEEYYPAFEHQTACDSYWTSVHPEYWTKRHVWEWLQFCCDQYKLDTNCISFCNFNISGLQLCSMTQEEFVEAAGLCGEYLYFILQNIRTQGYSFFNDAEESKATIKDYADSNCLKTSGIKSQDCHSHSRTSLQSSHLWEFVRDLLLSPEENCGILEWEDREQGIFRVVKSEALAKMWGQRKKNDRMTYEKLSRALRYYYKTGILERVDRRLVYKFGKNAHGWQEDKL
# In short: as §1
# ETV3 = molecular target: T12, ETV3 (Homo sapiens, UniProt P41162-2 1-143); details: protein: recombinant; tags: N-terminal GST; dsDNA, one strand shown
# T12 sequence: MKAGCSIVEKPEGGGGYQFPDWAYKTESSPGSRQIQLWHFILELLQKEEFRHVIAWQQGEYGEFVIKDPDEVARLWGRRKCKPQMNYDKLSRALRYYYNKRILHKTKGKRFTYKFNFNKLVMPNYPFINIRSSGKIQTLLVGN
# In short: as §1
# ETV6 = ETV6 (Homo sapiens, UniProt P41212 1-452); details: protein: recombinant; tags: N-terminal GST; dsDNA, one strand shown
# In short: as §1
# Sequence of ETV5 (P41161 whole entry): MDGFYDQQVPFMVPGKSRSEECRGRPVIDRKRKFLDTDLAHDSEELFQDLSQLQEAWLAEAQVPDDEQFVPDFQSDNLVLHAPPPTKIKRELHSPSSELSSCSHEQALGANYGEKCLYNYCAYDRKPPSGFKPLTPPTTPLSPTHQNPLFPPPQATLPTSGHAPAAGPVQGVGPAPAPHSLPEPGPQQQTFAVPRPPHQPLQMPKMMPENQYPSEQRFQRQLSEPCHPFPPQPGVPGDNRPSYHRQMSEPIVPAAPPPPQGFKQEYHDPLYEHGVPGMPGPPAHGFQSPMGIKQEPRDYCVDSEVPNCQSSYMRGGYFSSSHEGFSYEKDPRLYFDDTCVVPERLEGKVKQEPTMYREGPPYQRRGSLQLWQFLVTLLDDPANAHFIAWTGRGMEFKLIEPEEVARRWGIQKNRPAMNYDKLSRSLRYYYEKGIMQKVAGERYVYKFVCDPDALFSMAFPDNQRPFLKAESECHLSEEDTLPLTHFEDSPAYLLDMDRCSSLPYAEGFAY
# Sequence of ETV1 (P50549 whole entry): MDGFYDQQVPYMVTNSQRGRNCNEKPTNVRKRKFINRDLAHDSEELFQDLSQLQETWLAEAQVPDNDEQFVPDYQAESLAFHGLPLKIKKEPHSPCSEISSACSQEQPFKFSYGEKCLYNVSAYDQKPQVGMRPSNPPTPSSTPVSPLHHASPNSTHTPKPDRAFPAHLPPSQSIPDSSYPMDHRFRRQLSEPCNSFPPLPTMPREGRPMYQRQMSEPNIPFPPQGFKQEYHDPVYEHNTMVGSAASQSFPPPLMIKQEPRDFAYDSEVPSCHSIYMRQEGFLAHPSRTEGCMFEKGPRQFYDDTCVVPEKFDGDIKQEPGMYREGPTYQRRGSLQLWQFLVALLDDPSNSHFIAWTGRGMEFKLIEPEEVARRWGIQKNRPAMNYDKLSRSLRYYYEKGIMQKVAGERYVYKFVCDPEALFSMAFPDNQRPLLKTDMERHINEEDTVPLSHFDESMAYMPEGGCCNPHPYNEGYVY
# Sequence of CRX (O43186 whole entry): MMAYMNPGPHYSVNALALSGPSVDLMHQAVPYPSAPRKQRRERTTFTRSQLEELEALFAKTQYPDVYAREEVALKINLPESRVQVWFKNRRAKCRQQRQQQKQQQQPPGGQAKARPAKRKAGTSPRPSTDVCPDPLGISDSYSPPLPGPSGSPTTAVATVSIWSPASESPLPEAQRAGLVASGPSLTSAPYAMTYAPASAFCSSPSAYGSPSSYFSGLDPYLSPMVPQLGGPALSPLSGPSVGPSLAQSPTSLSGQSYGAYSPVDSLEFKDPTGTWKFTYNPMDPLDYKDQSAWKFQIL
# Sequence of ETV6 (P41212 whole entry): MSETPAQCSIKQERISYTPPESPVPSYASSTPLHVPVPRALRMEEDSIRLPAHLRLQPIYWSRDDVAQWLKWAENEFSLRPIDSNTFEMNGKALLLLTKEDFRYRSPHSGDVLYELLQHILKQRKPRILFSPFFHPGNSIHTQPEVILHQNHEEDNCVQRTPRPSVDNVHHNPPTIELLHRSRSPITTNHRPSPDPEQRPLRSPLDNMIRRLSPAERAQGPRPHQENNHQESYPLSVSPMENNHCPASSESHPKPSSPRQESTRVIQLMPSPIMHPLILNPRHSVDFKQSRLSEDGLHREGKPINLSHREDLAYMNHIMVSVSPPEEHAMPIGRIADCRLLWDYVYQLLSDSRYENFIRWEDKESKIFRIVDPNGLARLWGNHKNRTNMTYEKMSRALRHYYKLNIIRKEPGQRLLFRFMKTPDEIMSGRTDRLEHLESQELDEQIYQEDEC
# Sequence of ELF4 (Q99607 whole entry): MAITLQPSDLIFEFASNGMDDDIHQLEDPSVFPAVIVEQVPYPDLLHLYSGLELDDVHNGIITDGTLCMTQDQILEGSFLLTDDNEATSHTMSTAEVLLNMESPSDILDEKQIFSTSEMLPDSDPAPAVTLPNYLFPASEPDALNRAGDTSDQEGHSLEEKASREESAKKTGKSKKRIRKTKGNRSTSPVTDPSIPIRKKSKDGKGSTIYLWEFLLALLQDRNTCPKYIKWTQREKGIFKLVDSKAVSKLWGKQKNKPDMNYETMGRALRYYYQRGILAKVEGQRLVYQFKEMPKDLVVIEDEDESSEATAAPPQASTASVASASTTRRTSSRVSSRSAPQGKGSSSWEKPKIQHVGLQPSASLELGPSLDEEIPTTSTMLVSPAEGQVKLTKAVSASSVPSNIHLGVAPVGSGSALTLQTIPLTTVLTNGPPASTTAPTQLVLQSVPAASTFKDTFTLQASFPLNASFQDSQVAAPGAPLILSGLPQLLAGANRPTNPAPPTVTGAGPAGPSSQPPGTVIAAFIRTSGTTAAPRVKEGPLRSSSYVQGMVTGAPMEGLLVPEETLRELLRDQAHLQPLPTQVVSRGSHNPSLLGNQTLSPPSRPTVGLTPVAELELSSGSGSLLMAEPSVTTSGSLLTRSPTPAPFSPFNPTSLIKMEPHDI
# Sequence of HSF1 (Q00613 whole entry): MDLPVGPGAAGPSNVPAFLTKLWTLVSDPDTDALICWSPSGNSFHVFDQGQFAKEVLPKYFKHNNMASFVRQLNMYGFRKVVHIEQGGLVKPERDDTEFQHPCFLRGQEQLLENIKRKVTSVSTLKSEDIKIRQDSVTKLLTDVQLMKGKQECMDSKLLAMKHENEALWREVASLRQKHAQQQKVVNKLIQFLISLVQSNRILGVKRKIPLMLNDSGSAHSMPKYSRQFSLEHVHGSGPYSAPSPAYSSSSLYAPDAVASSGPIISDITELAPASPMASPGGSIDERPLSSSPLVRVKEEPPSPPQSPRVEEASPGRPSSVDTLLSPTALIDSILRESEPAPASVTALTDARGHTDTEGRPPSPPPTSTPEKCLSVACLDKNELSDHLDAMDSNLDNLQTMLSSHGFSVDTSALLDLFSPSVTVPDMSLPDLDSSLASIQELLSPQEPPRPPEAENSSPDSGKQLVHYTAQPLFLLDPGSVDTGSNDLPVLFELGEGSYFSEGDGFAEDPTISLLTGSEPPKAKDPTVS
sequence,measurement,setting,value
CTTCTA,binding signal,FEV,"1.4 fold enrichment (6-mer frequency, TF over GST control)"
same,binding signal,ETV5,"1.46 fold enrichment (6-mer frequency, TF over GST control)"
same,binding signal,HSF1,"3.31 fold enrichment (6-mer frequency, TF over GST control)"
same,binding signal,SPIC,"1.28 fold enrichment (6-mer frequency, TF over GST control)"
same,binding signal,ELF4,"1.38 fold enrichment (6-mer frequency, TF over GST control)"
same,binding signal,ELK4,"1.53 fold enrichment (6-mer frequency, TF over GST control)"
same,binding signal,ETV2,"1.49 fold enrichment (6-mer frequency, TF over GST control)"
same,binding signal,ELF3,"1.42 fold enrichment (6-mer frequency, TF over GST control)"
same,binding signal,CRX,"1.87 fold enrichment (6-mer frequency, TF over GST control)"
same,binding signal,ETV1,"1.49 fold enrichment (6-mer frequency, TF over GST control)"
same,binding signal,ERF,"1.5 fold enrichment (6-mer frequency, TF over GST control)"
same,binding signal,ETV3L,"1.35 fold enrichment (6-mer frequency, TF over GST control)"
same,binding signal,ETS2,"1.53 fold enrichment (6-mer frequency, TF over GST control)"
same,binding signal,SPDEF,"1.3 fold enrichment (6-mer frequency, TF over GST control)"
same,binding signal,ETV7,"1.43 fold enrichment (6-mer frequency, TF over GST control)"
same,binding signal,ELF5,"1.39 fold enrichment (6-mer frequency, TF over GST control)"
same,binding signal,ETV3,"1.2 fold enrichment (6-mer frequency, TF over GST control)"
same,binding signal,ETV6,"1.4 fold enrichment (6-mer frequency, TF over GST control)"
